Results published in the supplement of paper PMC7411054.
Where a name gives a salt, the structure may show the parent alone.

The compounds below were run on HepG2-TUBA1B-RELA (assay: lowest phenotypically active concentration; higher = less potent). Settings: treatment time: 24 h.
Method in brief: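 After 24 h at 0.3, 1, 3 or 9 µM, with four wells per treatment, fifteen gene-edited A549, HepG2 and WPMY1 reporter lines carrying BFP, GFP and RFP/FusionRed were imaged live. Each well's live-cell features were expressed relative to solvent control wells. Deviation required ≥3 of 4 wells past the 95th percentile of control Euclidean distances, and reproducibility a median replicate Pearson correlation over the 95th percentile of non-replicates. Phenotypic activity rested on both.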

Structure (SMILES)	lowest phenotypically active concentration
Nc1nc(Cl)nc2c1ncn2[C@@H]1O[C@H](CO)[C@@H](O)[C@@H]1F [clofarabine]	≤ 0.3 µM
Cc1nc(Nc2ncc(C(=O)Nc3c(C)cccc3Cl)s2)cc(N2CCN(CCO)CC2)n1 [dasatinib]	≤ 0.3 µM
O=C(NCc1cccc(O)c1)Nc1nc(-c2ccncc2)cs1 [RKI 1447 dihydrochloride]	≤ 0.3 µM
CC(C)n1nc(-c2cc3cc(O)ccc3[nH]2)c2c(N)ncnc21	1 µM
COc1ccc(-c2ccc3ncc4c(c3c2)n(-c2ccc(N3CCNCC3)c(C(F)(F)F)c2)c(=O)n4C)cn1	≤ 0.3 µM
CC(C)(C)c1cnc(CSc2cnc(NC(=O)C3CCNCC3)s2)o1	≤ 0.3 µM
O=C(O)c1ccc(Nc2ncc3c(n2)-c2ccc(Cl)cc2C(c2c(F)cccc2F)=NC3)cc1	≤ 0.3 µM
COc1ccc(S(=O)(=O)N(C(C)=O)c2ccccc2/C=C/c2cc[n+]([O-])cc2)cc1	3 µM
CC(C)(C)Nc1nc(Nc2ccc(C(N)=O)cc2)cc(N)c1C#N	3 µM
Nc1cccc(-c2cc3c(Oc4cccc(O)c4)ncnc3[nH]2)c1	3 µM
c1ccc2c(c1)Cc1c(Nc3ccc4c(c3)OCCO4)n[nH]c1-2	3 µM
Cc1c(NC(=O)OC[C@@H]2COCCN2)cn2ncnc(Nc3ccc4c(cnn4Cc4cccc(F)c4)c3)c12	1 µM
CCC(=O)N1CCN(c2ccc(-n3c(=O)ccc4cnc5ccc(-c6cnc7ccccc7c6)cc5c43)cc2C(F)(F)F)CC1 [Torin 1]	≤ 0.3 µM
COc1c(Nc2cc(C)[nH]n2)nc(Sc2ccc(S(=O)(=O)Cc3cccc([N+](=O)[O-])c3F)cc2F)nc1N1CCOCC1 [Centrinone]	3 µM
COc1cc2c(NC3CCN(C(C)C)CC3)nc(N3CCC(F)(F)CC3)nc2cc1OCCCN1CCCC1	≤ 0.3 µM
CC(=O)c1c(C)c2cnc(Nc3ccc(N4CCNCC4)cn3)nc2n(C2CCCC2)c1=O	≤ 0.3 µM
CN1c2ccccc2C(=O)N2CCc3c([nH]c4ccccc34)[C@H]21 [Evodiamine]	3 µM
CO[C@H]1C=CC=C(C)C(=O)NC2=CC(=O)C(NCCN(C)C)=C(C[C@@H](C)C[C@H](OC)[C@H](O)[C@@H](C)C=C(C)[C@@H]1OC(N)=O)C2=O [17-DMAG hydrochloride]	≤ 0.3 µM
Cc1noc(C)c1-c1cc(O)cc(C(O)c2ccccc2)c1 (centres undefined)	3 µM
O=C(Nc1ccc(-c2ccnc(Nc3ccc(N4CCOCC4)cc3)n2)cc1)[C@@H]1CCCN1	3 µM

Structure (SMILES)	lowest phenotypically active concentration
NC1(C(=O)N[C@@H](CCO)c2ccc(Cl)cc2)CCN(c2ncnc3[nH]ccc23)CC1	1 µM
NC(=O)Nc1cc(-c2cccc(F)c2)sc1C(=O)N[C@H]1CCCNC1 [AZD 7762 hydrochloride]	≤ 0.3 µM
COc1cc2nc(-c3cc(F)ccc3O)nc(N[C@@H]3CNC[C@H]3C(C)(C)O)c2cc1OC	1 µM
Cc1c[nH]c2nccc(Oc3c(F)cc(Nc4cc(Cl)nc(N)n4)cc3F)c12	≤ 0.3 µM
C[C@H]1[C@H]2CC[C@H]3[C@@H]4CC=C5C[C@@H](N(C)C)CC[C@]5(C)[C@H]4CC[C@]23CN1C [Conessine]	3 µM
CON(C)C(=O)N1N=C(c2cc(F)ccc2F)S[C@@]1(CCCN)c1ccccc1 [ARRY 520 trifluoroacetate]	≤ 0.3 µM
CC[C@H](CO)Nc1nc(NCc2ccc(-c3ccccn3)cc2)c2ncn(C(C)C)c2n1	≤ 0.3 µM
Oc1cccc(-c2nc(N3CCOCC3)c3oc4ncccc4c3n2)c1 [PI 103 hydrochloride]	≤ 0.3 µM
COc1cc(/C=C/c2ccc(OC)cc2OC)cc(OC)c1	3 µM
COc1cc2c(cc1-c1c(C)noc1C)ncc1[nH]c(=O)n([C@H](C)c3ccccn3)c12 [I-BET 151 dihydrochloride]	3 µM
COc1cccc(-c2cc(F)ccc2[C@H]2Cc3nc(N)nc(C)c3C(=O)N2)n1	≤ 0.3 µM
COc1cc(C(=O)NC2CCN(C)CC2)c(F)cc1Nc1ncc2c(n1)N(C1CCCC1)CC(F)(F)C(=O)N2C [TAK 960 hydrochloride]	≤ 0.3 µM
CC[C@]1(O)C[C@@H]2CN(CCc3c([nH]c4ccccc34)[C@@](C(=O)OC)(c3cc4c(cc3OC)N(C=O)[C@H]3[C@@](O)(C(=O)OC)[C@H](OC(C)=O)[C@]5(CC)C=CCN6CC[C@]43[C@@H]65)C2)C1 [vincristine]	≤ 0.3 µM
OC[C@H]1O[C@@H](n2cnc3c(NCc4ccco4)ncnc32)[C@H](O)[C@@H]1O [Kinetin riboside]	1 µM
N#Cc1c(C2CCNCC2)cc(-c2c(O)cccc2OCC2CC2)nc1N	9 µM
C=CC(=O)Nc1cccc(Nc2nc(Nc3ccc(OCCOC)cc3)ncc2F)c1	9 µM
COc1cc(N2CCC(N3CCN(C)CC3)CC2)ccc1Nc1ncnc(Nc2ccccc2S(=O)(=O)C(C)C)n1	9 µM
Fc1ccccc1CNCc1ccc(-c2ccnc3[nH]ccc23)cc1 [OXA 06 dihydrochloride]	1 µM
C[C@H]1COCCN1c1cc(C2(S(=O)(=O)C3CC3)CC2)nc(-c2ccc(NC(=S)NCCO)cc2)n1	1 µM
